Measured values from PubChem BioAssay AID1210 (NMMLSC, 2008).
The source made the active and inactive calls.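 Rule for the calls: active = blocks over 70% of labeled estradiol binding at 10 µM, or over a set limit at 100 nM; inactive = the rest.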

These molecules were tested against Estrogen receptor beta (Homo sapiens) (UniProt Q92731) (assay: ERbeta ligand binders by competition, primary screen, cell-based, Cos7 ERbeta-GFP, flow cytometry (AID 1210;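 note: 0% = DMSO vehicle wells and 100% = complete loss of labeled estradiol signal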)). Conditions: fluorescent estrogen binding, at 10 µM, stronger effect = higher value.
Estrogen receptor beta (Homo sapiens), sequence (Q92731 whole entry, looked up): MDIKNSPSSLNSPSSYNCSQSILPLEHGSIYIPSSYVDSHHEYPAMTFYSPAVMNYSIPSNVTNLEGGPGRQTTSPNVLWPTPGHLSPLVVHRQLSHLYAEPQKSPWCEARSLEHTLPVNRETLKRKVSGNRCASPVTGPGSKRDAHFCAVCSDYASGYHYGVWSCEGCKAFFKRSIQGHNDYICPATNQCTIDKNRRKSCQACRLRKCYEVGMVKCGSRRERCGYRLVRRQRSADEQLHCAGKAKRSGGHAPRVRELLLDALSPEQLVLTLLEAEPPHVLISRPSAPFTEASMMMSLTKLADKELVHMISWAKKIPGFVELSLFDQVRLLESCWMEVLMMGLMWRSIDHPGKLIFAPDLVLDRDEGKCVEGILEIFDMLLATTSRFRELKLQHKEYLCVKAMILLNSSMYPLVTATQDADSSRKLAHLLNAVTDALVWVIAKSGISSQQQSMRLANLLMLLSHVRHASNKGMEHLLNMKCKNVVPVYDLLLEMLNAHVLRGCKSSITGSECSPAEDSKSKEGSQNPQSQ
For CC(=O)c1ccc2c(c1)C1C(Cl)C(Sc3ccccc3[N+](=O)[O-])CC1C(c1ccccc1)N2 (stereo not given), the inhibition was 33% (inactive). With CC(=O)c1ccc2c(c1)C1C(Cl)C(Sc3ccccc3[N+](=O)[O-])CC1C(c1ccccc1[N+](=O)[O-])N2 (stereo not given) the inhibition was 36% (inactive). O=C(O)c1ccc2c(c1)C1C(Cl)C(Sc3ccccc3[N+](=O)[O-])CC1C(c1cccc([N+](=O)[O-])c1)N2 (stereo not given) was tested, and the inhibition was 0% (inactive). In the case of COc1ccc(C2(CN)CCCC2)cc1OC, the inhibition is reported as 8% (inactive). With COc1cc2c(cc1OC)CC(C)(C)NC2 the inhibition was 11% (inactive). COc1ccc(Cn2c(N)c(C(=O)NCc3ccco3)c3nc4ccccc4nc32)cc1 was tested, and the inhibition was 64% (inactive). In the case of CCNCC1(c2ccc(OC)c(OC)c2)CCCC1, the inhibition is reported as 14% (inactive). O=C(O)c1cccc2c1NC(C(=O)O)C1CC(Sc3ccccc3[N+](=O)[O-])C(Cl)C21 (stereo not given) was tested, and the inhibition was 0% (inactive). With C[C@H]1CCC[C@@H](O)CCC/C=C/c2cc(O)cc(O)c2C(=O)O1 the inhibition was 71% (active). NC(=O)c1ccc(N=Nc2c(O)[nH]c(=O)[nH]c2=O)cc1 was tested, and the inhibition was 11% (inactive). With COc1ccc(C2(CN)CCCC2)cc1 the inhibition was 5% (inactive). In the case of N=c1c[n+](CCc2ccc(O)cc2)[n-]o1, the inhibition is reported as 29% (inactive). In the case of O=C(O)c1cccc2c1NC(c1cccc([N+](=O)[O-])c1)C1CC(Sc3ccccc3[N+](=O)[O-])C(Cl)C21 (stereo not given), the inhibition is reported as 67% (inactive). With Cc1ccc2c(c1Cl)NC(C(=O)O)C1CC(Sc3ccccc3[N+](=O)[O-])C(Cl)C21 (stereo not given) the inhibition was 21% (inactive). With COc1ccc2[nH]cc(CCN=C(N)N)c2c1 the inhibition was 16% (inactive). With Cc1ccc(S(=O)(=O)Cc2ccc(C(=O)N3CCC4(CC3)OCCO4)o2)cc1 the inhibition was 56% (inactive). CC1(C)CC(CCNCc2ccc3c(c2)OCO3)(Cc2ccccc2)CCO1 (stereo not given) was tested, and the inhibition was 16% (inactive). With O=C1C2CCN(CC2)C1Cc1ccc(O)cc1 (stereo not given) the inhibition was 19% (inactive). In the case of CCOc1ccccc1N1C(=O)NC(=O)C(CCc2ccncc2)(CCc2ccncc2)C1=O, the inhibition is reported as 41% (inactive). CC(=O)c1ccc2c(c1)C1C(Cl)C(Sc3ccccc3[N+](=O)[O-])CC1C(C(=O)O)N2 (stereo not given) was tested, and the inhibition was 34% (inactive). COc1ccc(CC2NCCc3cc(OC)c(OC)cc32)cc1OC (stereo not given) was tested, and the inhibition was 10% (inactive).

Same assay, conditions: fluorescent estrogen binding, ligand binding inhibition, at 0.1 µM, stronger effect = higher value
CC(=O)c1ccc2c(c1)C1C(Cl)C(Sc3ccccc3[N+](=O)[O-])CC1C(c1ccccc1)N2 (stereo not given) showed an inhibition of 22%. Work on CC(=O)c1ccc2c(c1)C1C(Cl)C(Sc3ccccc3[N+](=O)[O-])CC1C(c1ccccc1[N+](=O)[O-])N2 (stereo not given) yielded an inhibition of 6%. Molecule O=C(O)c1ccc2c(c1)C1C(Cl)C(Sc3ccccc3[N+](=O)[O-])CC1C(c1cccc([N+](=O)[O-])c1)N2 (stereo not given) has an inhibition of 6%. In the case of COc1ccc(Cn2c(N)c(C(=O)NCc3ccco3)c3nc4ccccc4nc32)cc1, the inhibition is reported as 13%. C[C@H]1CCC[C@@H](O)CCC/C=C/c2cc(O)cc(O)c2C(=O)O1 was tested, and the inhibition was 62%. Molecule NC(=O)c1ccc(N=Nc2c(O)[nH]c(=O)[nH]c2=O)cc1 has an inhibition of 17%. With O=C(O)c1cccc2c1NC(c1cccc([N+](=O)[O-])c1)C1CC(Sc3ccccc3[N+](=O)[O-])C(Cl)C21 (stereo not given) the inhibition was 11%. Cc1ccc(S(=O)(=O)Cc2ccc(C(=O)N3CCC4(CC3)OCCO4)o2)cc1 gave an inhibition of 7%. Molecule CCOc1ccccc1N1C(=O)NC(=O)C(CCc2ccncc2)(CCc2ccncc2)C1=O has an inhibition of 35%.
